Among the data in PubChem BioAssay (NCATS) are Potency and activity (max response) values, retold here.

The nature of assay [1]: Quantitative highthroughput screen to assess conditional lethalithy of NOMO1 cells grown in RPMI1640 with untreated serum (RPMI+s) (AID 1963876).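 For viability: 100% = DMSO wells and 0% = empty wells without cells.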 Note: nearly all actives have a fitted effect of over 35% in size. Note: potency is the fitted concentration of half-maximal effect. The gist of the method: (§1)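 Each medium arm—HPLM with 10% dialyzed FBS, or RPMI1640 with 5 mM glucose and 10% untreated or dialyzed FBS—was screened against an 11-point, 3-fold compound titration for 48 h at 37 °C, with CellTiter-Glo luminescence as endpoint.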

A short description of assay [2]: Quantitative highthroughput screen to assess conditional lethalithy of NOMO1 cells grown in Human Plasma-Like Medium with dialyzed fetal bovine serum (HPLM+ds) (AID 1963878).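 For viability: 100% = DMSO wells and 0% = empty wells on each plate.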 Note: nearly all actives have a fitted effect of over 35% in size. Note: potency is the fitted concentration of half-maximal effect. The essentials:
as §1

Assay [3] can be described thus: Quantitative highthroughput screen to assess conditional lethalithy of P12 Ichikawa cells grown in Human Plasma-Like Medium with dialyzed fetal bovine serum (HPLM+ds) (AID 1963879). For viability: series mostly up to about 46 µM. Note: nearly all actives have a fitted effect of over 35% in size. Note: potency is the fitted concentration of half-maximal effect. The note with it: Potency: viability. The gist of the method: as §1
Assay [4] is described as follows: Quantitative highthroughput screen to assess conditional lethalithy of P12 Ichikawa cells grown in RPMI1640 with dialyzed fetal bovine serum (RPMI+ds) (AID 1963880).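 For viability: 100% = DMSO wells and 0% = empty wells on each plate.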 Note: nearly all actives have a fitted effect of over 35% in size. Note: potency is the fitted concentration of half-maximal effect. The note with it: Potency: P12-Ichikawa viability. The essentials:
as §1

Assay [5] can be described thus: Quantitative highthroughput screen to assess conditional lethalithy of SEM cells grown in Human Plasma-Like Medium with dialyzed fetal bovine serum (HPLM+ds) (AID 1963882). For viability: series mostly up to about 46 µM. Note: nearly all actives have a fitted effect of over 35% in size. Note: potency is the fitted concentration of half-maximal effect. The essentials: as §1
Assay [6] in a line: Quantitative highthroughput screen to assess conditional lethalithy of P12 Ichikawa cells grown in RPMI1640 with untreated serum (RPMI+s) (AID 1963881).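 For viability: series mostly up to about 46 µM; 100% = DMSO wells and 0% = empty wells without cells.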 Note: nearly all actives have a fitted effect of over 35% in size. Note: potency is the fitted concentration of half-maximal effect. The note with it: Potency: viability. The gist of the method: as §1
A short description of assay [7]: Quantitative highthroughput screen to assess conditional lethalithy of SEM cells grown in RPMI1640 with unreated serum (RPMI+s) (AID 1963883).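 For viability: 100% = DMSO wells and 0% = empty wells without cells.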 Note: nearly all actives have a fitted effect of over 35% in size. Note: potency is the fitted concentration of half-maximal effect. The essentials:
as §1

Assay [8] is described as follows: Quantitative highthroughput screen to assess conditional lethalithy of SEM cells grown in RPMI1640 with dialyzed fetal bovine serum (RPMI+ds) (AID 1963884).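 For viability: series mostly up to about 46 µM; 100% = DMSO control wells and 0% = empty wells without cells.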 Note: nearly all actives have a fitted effect of over 35% in size. Note: potency is the fitted concentration of half-maximal effect. The gist of the method:
as §1

Assay [9] is described as follows: Cellular viability qHTS for adrenocortical cancer (ACC) cell line SW-13 (AID 1963989).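 Note: cells grown in serum-free medium with ITS supplement; % is set by controls: 0 for no effect and ±100 for the full control effect; nearly all actives have a fitted effect of over 65% in size.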 As to conditions: SW-13 ACC cells viability, CellTiter-Glo, 48 h; activity (max response): active compounds read low. The gist of the method:
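Here, serum-free SW-13 cultures were dosed up to 46 uM. Following 48 h, ATP-dependent luminescence (CellTiter-Glo) reported viable cells, and logistic modeling produced IC50 values.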

Assay [10] is described as follows: Cellular viability qHTS for adrenocortical cancer (ACC) cell line NCI-H295R (AID 1963990).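 Note: 0% = DMSO only wells and -100% = full killing with cytotoxic reference compound; nearly all actives have a fitted effect of over 60% in size.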 The essentials: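 Viability of NCI-H295R after 48 h of treatment (final up to 46 uM) measured through cellular ATP luminescence.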

Results filed as inconclusive are left out. A number with no mark means an inactive call. The source made the active and inactive calls. Calls come from the whole dose curve; as a rule, active = well fitted curve in the direction sought with a large enough effect; inconclusive = small, poorly fitted or top-dose-only effect, or another doubt; inactive = no such curve, though single readings can be large; an effect the other way counts as inactive or inconclusive.

Regarding `Clc1ccc(COC(Cn2ccnc2)c2ccc(Cl)cc2Cl)cc1` (stereo not given), the Potency entry in assay [1], in assay [2], in assay [3] and in assay [5] was “inactive” in each case. Also, the Potency in assay [4] is 5.9 µM (active).
As for `O=c1cc(-c2ccccc2)oc2cc(O)c(O)c(O)c12`, the Potency was 5.9 µM (active) in assay [1]; 5.9 µM (active) in assay [3]; 9.35 µM (active) in assay [6]; 4.18 µM (active) in assay [7]; 8.33 µM (active) in assay [8]. The Potency result in [2] was “inactive”. Moreover, in [9], the activity (max response) is -15.6%.
Consider `CCC[C@@H](NC(=O)[C@@H]1[C@H]2CCC[C@@H]2CN1C(=O)[C@@H](NC(=O)[C@@H](NC(=O)c1cnccn1)C1CCCCC1)C(C)(C)C)C(=O)C(=O)NC1CC1`, for which the Potency entry in assay [1], in assay [2], in assay [3], in assay [4], in assay [6] and in assay [5] was “inactive” in each case. Also, the Potency entry in assay [7] and in assay [8] was “inactive” throughout.
For the compound `CC(C=CC(=O)NO)=C[C@@H](C)C(=O)c1ccc(N(C)C)cc1`, the Potency was 2.09 µM (active) in assay [1]; 1.66 µM (active) in assay [2]; 1.48 µM (active) in assay [3]; 1.18 µM (active) in [4]; 1.18 µM (active) in [6]; 0.59 µM (active) in assay [5]. Also, the Potency in assay [7] was 0.662 µM (active); in assay [8], 0.59 µM (active).
Consider `COc1cc(C(C)=O)ccc1OCCCN1CCC(c2noc3cc(F)ccc23)CC1`, for which the Potency result in assay [1], in assay [3], in [4], in assay [6], in [5] and in assay [8] was “inactive” in each case. Moreover, the Potency entry in assay [10] was “inactive”.
As for `CC[C@]12C=CCN3CC[C@@]4(c5cc([C@@]6(C(=O)OC)C[C@H]7C[C@@H](C(C)(F)F)CN(Cc8c6[nH]c6ccccc86)C7)c(OC)cc5N(C)[C@H]4[C@@](O)(C(=O)OC)[C@H]1OC(C)=O)[C@@H]32`, the Potency in [1] is 0.0332 µM (active); in [3], 0.0372 µM (active); in assay [4], 0.0743 µM (active); in [6], 0.0264 µM (active); in [5] it was 0.0296 µM (active); in assay [7] it was 0.0187 µM (active). The Potency in assay [8] is 0.0332 µM (active).
`Cc1[nH]c(C=C2C(=O)Nc3ccc(S(=O)(=O)Cc4c(Cl)cccc4Cl)cc32)c(C)c1C(=O)N1CCC[C@H]1CN1CCCC1`: the Potency result in assay [1] and in [3] was “inactive” throughout. In [5], the Potency was 2.35 µM (active).
For `O=S(=O)(N=Cc1c(O)ccc2ccccc12)c1cccs1`, the Potency result in [1], in assay [4], in assay [6] and in assay [8] was “inactive” each time. In addition, the Potency in assay [3] is 16.6 µM (active).
